# Results reported in the GenesisPotency data set.
# In all, about 1,300 compounds went through this assay and fewer than 10 were called active. About 3% were inconclusive and are not listed. The call rests on the fitted dose curve; in most records, active means well fitted inhibition curve with a large enough effect; inconclusive means small, poorly fitted or top-dose-only effect; inactive means flat fitted curve, though single readings scatter. Only a sample is shown.
# System: T1, 
# T1 sequence (whole entry): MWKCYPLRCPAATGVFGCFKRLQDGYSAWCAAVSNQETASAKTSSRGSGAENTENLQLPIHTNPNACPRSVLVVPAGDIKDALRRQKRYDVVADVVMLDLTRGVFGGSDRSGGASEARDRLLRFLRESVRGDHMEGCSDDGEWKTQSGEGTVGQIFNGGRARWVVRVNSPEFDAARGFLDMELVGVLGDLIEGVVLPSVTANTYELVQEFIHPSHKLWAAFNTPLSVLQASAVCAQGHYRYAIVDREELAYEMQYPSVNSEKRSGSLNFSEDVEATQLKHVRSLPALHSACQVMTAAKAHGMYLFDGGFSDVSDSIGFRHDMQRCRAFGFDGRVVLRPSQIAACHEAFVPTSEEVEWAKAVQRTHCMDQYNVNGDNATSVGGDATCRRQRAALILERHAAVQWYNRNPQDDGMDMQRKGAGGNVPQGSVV
# Test: qHTS of Trypanosoma Brucei Inhibitors: LOPAC Validation (AID 624147)
row,SMILES,outcome
1,N.N.[Cl][Pt][Cl],active
